Shown are actives, neighbours in structure and some others; about 2.8% of the full set was active somewhere.
WRN helicase inh: inhibitors of human WRN helicase. Potency, µM (doses to about 114 µM), inactives show at the top dose activity change, negative = inhibition, most hits filed as inhibitors. Q14191. WRN helicase unwinding, fluorescent forked duplex, kinetic. 360,000 compounds, 0.46% hits. AID 651768; further: potency means the concentration at half of the fitted maximal effect; on the % scale 0 is the no-effect control and ±100 the full control effect; nearly all actives have a fitted effect of over 55% in size
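WRN at 20 nM final was preincubated with compound for 15 min at room temperature; reaction started with 100 nM forked duplex oligonucleotide carrying fluorophore and quencher plus 2 mM ATP (final). Unwinding followed kinetically by red fluorescence (ex 525/em 598 nm).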
POLK inh: DNA polymerase kappa (human) inhibition. Q9UBT6. purified Pol kappa, fluorescent DNA synthesis assay, 10 min. Potency, µM (series often up to 107 µM), for the others: at the top dose activity, negative = inhibition, hits mostly inhibitors. 400,000 compounds, 0.53% hits. AID 588579; further: potency means the concentration at half of the fitted maximal effect; on the % scale 0 is the no-effect control and ±100 the full control effect
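Kinetic fluorescence screen: compound preincubated 15 min RT with 10 nM enzyme; 50 nM substrate (final) initiates; reads at 0/10 min.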
PI5P4K alpha inh: blocks human PI5P4K alpha kinase activity; P48426; PI5P4Kalpha enzyme, ADP-Glo luminescence, 60 min; hits give low values; max response, %; 330,000 compounds, 1.2% hits; AID 652105; active means max response of -50% or lower; inconclusive means between -30% and -50%; inactive means -30% or higher; further: value at the top dose of about 77 µM; on the % scale 0 is the no-effect control and ±100 the full control effect
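Quantitative HTS of the MLSMR library against PI5P4Kalpha with substrate. ATP added last at 5 microM final; room temperature, 60 minutes. Remaining ATP depleted, ADP converted and read as luminescence.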
POLI inh: blocks human DNA polymerase iota activity | Q9UNA4 | 390,000 compounds, 1% hits | Potency, µM (series often up to 115 µM), for inactives: at the highest dose activity, negative = inhibition, usual class: inhibitors | Pol iota fluorescent replication assay, 10 min; further: potency means the concentration at half of the fitted maximal effect
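Pol iota at 10 nM preincubated 15 min with compounds at room temperature; reaction started with fluorescent substrate, 50 nM final. Fluorescence read kinetically at 0 and 10 min; buffer-only wells as negative control.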
POLB inh: DNA polymerase beta (human) inhibition; P06746; Pol beta primer extension/strand displacement, fluorescence kinetic; Potency, µM (top dose mostly 114 µM), for inactives: at the highest dose activity change, negative = inhibition, most hits filed as inhibitors; 340,000 compounds, 1.3% hits; further: potency means the concentration at half of the fitted maximal effect; on the % scale 0 is the no-effect control and ±100 the full control effect
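Kinetic readout of DNA synthesis with strand displacement by Pol beta. Compound and 10 nM enzyme sit 15 min at room temperature; 50 nM substrate starts the reaction, read immediately and at 10 min.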
Pol eta inh: blocks human DNA polymerase eta activity; recombinant Pol eta, fluorescent DNA replication assay; 390,000 compounds, 1.2% hits; Potency, µM (top dose mostly 114 µM), for the others: at the highest dose activity change, negative = inhibition, most hits filed as inhibitors; Q9Y253; further: potency means the concentration at half of the fitted maximal effect; on the % scale 0 is the no-effect control and ±100 the full control effect
Target sequence (Q9Y253 whole entry, looked up): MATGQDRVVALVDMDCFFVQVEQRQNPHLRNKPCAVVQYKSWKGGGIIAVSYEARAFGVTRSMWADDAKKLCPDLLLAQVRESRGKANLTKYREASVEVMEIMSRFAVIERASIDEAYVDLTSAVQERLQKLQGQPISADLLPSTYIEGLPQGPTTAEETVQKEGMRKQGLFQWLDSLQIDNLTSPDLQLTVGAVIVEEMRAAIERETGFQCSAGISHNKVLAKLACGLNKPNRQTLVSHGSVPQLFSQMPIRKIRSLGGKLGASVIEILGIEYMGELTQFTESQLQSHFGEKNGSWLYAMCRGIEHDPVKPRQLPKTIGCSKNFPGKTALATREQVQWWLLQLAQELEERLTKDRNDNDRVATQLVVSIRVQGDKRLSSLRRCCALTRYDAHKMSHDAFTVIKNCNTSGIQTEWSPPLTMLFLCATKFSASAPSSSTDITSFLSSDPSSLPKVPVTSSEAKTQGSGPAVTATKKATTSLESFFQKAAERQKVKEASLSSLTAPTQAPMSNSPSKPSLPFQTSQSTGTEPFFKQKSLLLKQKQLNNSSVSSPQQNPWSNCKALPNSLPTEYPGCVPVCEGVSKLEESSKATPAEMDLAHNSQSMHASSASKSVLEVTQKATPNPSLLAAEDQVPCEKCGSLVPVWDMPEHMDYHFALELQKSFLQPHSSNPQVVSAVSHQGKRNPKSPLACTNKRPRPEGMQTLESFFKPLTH
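Pol eta (10 nM) was preincubated with compounds for 15 min at room temperature, after which fluorescent replication substrate (50 nM final) was added to start the reaction. Fluorescence was read kinetically at 0 and 10 min.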
Numbers without * were called inactive; u = inconclusive; x = no result shown; [ ] = remark or other dose. Unless noted, the call rests on the fitted dose curve; in most records, active means well fitted curve in the direction sought with a large enough effect; inconclusive means small, poorly fitted or top-dose-only effect, or another doubt; inactive means no such curve, though single readings can be large; an effect the other way counts as inactive or inconclusive.

SMILES	WRN helicase inh	POLK inh	PI5P4K alpha inh	POLI inh	POLB inh	Pol eta inh
CCOC(=O)c1sc(N2C(=O)C(O)=C(C(=O)c3ccco3)C2c2ccc([N+](=O)[O-])cc2)nc1C (stereo unspecified)	-9.4%	-4.4%	-80.4*	2.3%	x	u
CCOc1ccc(OCC)c(NC(=O)C2CCCN(S(=O)(=O)c3cc(Br)cc4c3N(C(=O)CC)CC4)C2)c1 (stereo unspecified)	x	-24.1%	x	89.1µM*	-0.3%	-4.2%
COc1ccc(OC)c(S(=O)(=O)Nc2ccc(O)c(Sc3ncn[nH]3)c2)c1	u	-25.0%	x	u	79.4µM*	u
COc1cc(/C=C2/SC(=S)N(C)C2=O)ccc1OC(=O)c1ccco1	-22.9%	-7.9%	1.0	-16.3%	32.2%	-10.9%
Cc1ccc(NC(=O)Cn2ncc(Cl)c(Cl)c2=O)cc1S(=O)(=O)N1CCCCC1	-8.3%	u	-57.8*	50.1µM*	x	-10.8%
O=C1C=CC(=O)N1N(c1ccccc1)c1ccccc1	35.5µM*	-11.5%	-28.4	13.3%	18.8%	-3.6%
O=C(NCc1ccco1)c1ccc(Cl)c(S(=O)(=O)N2CCCC2)c1	-16.1%	-28.1%	-21.1	35.5µM*	x	u
COc1cc2nc(N3CCCCC3)nc(NC3CC3)c2cc1OC	x	-25.9%	x	1.7%	x	x
Cc1ccc(C(=O)CSc2nnc(-c3ccccc3)n2-c2ccccc2)cc1	x	8.1%	x	26.6%	2.7%	-6.8%
O=C(CCn1cnc2ccccc2c1=O)NCc1ccccc1	x	-6.4%[60.1 µM]	x	-4.6%	20µM*	u
COc1ccc(OC)c(Nc2nc(=O)c3cccnc3s2)c1	0.3%	-18.0%	-88.9*	u	2.2%	-6.2%
CN(C)CCNc1ncnc2c1ncn2[C@H]1CN(Cc2ccc(Cl)cc2)C[C@@H](CO)O1	6.2%	x	-11.2	x	x	x
CCCOc1ccc(/C=c2\sc3nc(-c4ccco4)nn3c2=O)cc1OCC	u	u	u	22.4µM*	u	u
COC/C=C/C1=CC2=CC(=O)C(C)(OC(=O)c3cnc4ccccc4n3)C(=O)C2=CN1Cc1ccccc1 (stereo unspecified)	-21.5%	-38.4%	-25.6	u	10µM*	28.2µM*
O=C(CSc1c2c(nc3ccccc13)CCCC2)NCc1ccco1	0.6%	-0.6%[60.1 µM]	1.7	11.9%	4.7%	19.2%
Cn1c(C(c2cc3ccccc3n2C)c2cc3ccccc3n2C)cc2ccccc21	x	-13.4%	x	6.6%	x	x
Cc1c([N+](=O)[O-])cc(N2C(=O)C=CC2=O)cc1[N+](=O)[O-]	-12.2%	u	-66.2*	10µM*	x	-14.4%
Cc1cc(C)cc(Cn2cc(CN3CC(N4CCN(CCO)CC4)CS3(=O)=O)nn2)c1 (stereo unspecified)	-3.1%	x	2.4	x	x	x
CNC(=O)c1c(O)c2cccc3c2n(c1=O)CCC3	u	-2.1%	6.4	111.2%	30.8%	9.8%
COc1ccccc1C=C1SC(=S)NC1=O	-22.6%	-28.1%	-71.7*	u	x	u
COc1cccc(/C=C/c2nc3ccccc3nc2/C=C/c2cccc(OC)c2OC)c1OC	x	-11.4%	x	27.3%	x	x
Cc1ccn2c(Nc3c(C)cccc3C)c(-c3ccc(Cl)s3)nc2c1	x	1.8%	x	18.5%	14.9%	-16.9%
O=S(=O)(NCC(c1ccc2c(c1)OCO2)N1CCOCC1)c1ccc(Br)cc1 (stereo unspecified)	0.6%	8.8%	4.0	-2.9%	x	-15.8%
COc1ccc(NC(=O)CN(c2ccc([N+](=O)[O-])cc2)S(=O)(=O)c2ccccc2)cc1	0.3%	-5.4%	6.4	5.4%	0.112µM*	-16.8%
O=C(Nc1ccc(S(=O)(=O)Nc2nccs2)cc1)C1=NN(c2ccccc2)C(=O)CC1	-18.3%	-22.5%	u	u	u	50.1µM*
SMILES	WRN helicase inh	POLK inh	PI5P4K alpha inh	POLI inh	POLB inh	Pol eta inh
CN(C)c1ccc(C2C=Cc3ccccc32)c2ccccc12 (stereo unspecified)	x	8.7%	x	21.4%	x	x
Nc1ccc(S(=O)(=O)Nc2nc3ccccc3o2)cc1	-7.6%[11.6 µM]	u	u	u	79.4µM*	44.7µM*
Cc1cc(C)cc(-n2ccn(Cc3ccc(F)cc3)c(=O)c2=O)c1	x	-3.6%	x	16.6%	-0.6%	-13.4%
CC(C)[C@@H]1NC(=O)[C@H](CCCCN)NC(=O)[C@@H](Cc2c[nH]c3ccccc23)NC(=O)[C@H](Cc2ccc(O)cc2)NC(=O)[C@@H](NC(=O)[C@H](N)Cc2ccccc2)CSSC[C@@H](C(=O)N[C@@H](Cc2c[nH]c3ccccc23)C(N)=O)NC1=O	x	15.4%[60.1 µM]	x	x	x	x
Cc1nc(C)c(C(=O)OCC(=O)NCc2ccccc2)s1	4.1%	6.7%	-1.5	-10.4%	x	-13.9%
Cc1ccc(S(=O)(=O)Nc2nc3ccccc3nc2Nc2cccc(S(=O)(=O)N3CCCC3)c2)cc1	u	u	0.2	7.08µM*	10.8%	-7.7%
CCOc1cccc2cc(-c3nnc(NCc4ccc5c(c4)OCO5)s3)c(=O)oc12	-1.6%	-7.3%	5.1	9.6%	u	3.98µM*
Cc1ccc(-c2noc(CN(C(=O)COc3cc(C)cc(C)c3C)C(C)C)n2)cc1	x	1.3%	x	12.1%	52.9%	-18.6%
Cc1ccc(OCCSc2nc(-c3ccccc3C)nc3cc(=O)[nH]n23)cc1Cl	x	u	x	u	u	89.1µM*
OCC1CCCC(n2cnc3c(=S)nc[nH]c32)O1 (stereo unspecified)	9.4%	-2.4%	-2.5	51.5%	56.3%	-19.5%
COc1cc(C=O)ccc1OCCOCCOc1c(C)cc(Cl)cc1Cl	-8.2%	-4.9%	2.8	1.9%	10µM*	-12.5%
Cc1ccc(C(=O)N/N=C/c2ccoc2)cc1C	1.0%	2.7%	u	3.0%	25.1µM*	u
CCOc1cc(C2Nc3ccccc3C(=O)N2Cc2ccco2)ccc1O (stereo unspecified)	x	-1.3%	x	-1.1%	x	x
Cc1ccc(-n2ncc(-c3n[nH]c(=S)o3)c2N)cc1C	-1.0%	x	-75.5*	x	x	-5.1%
CC1(C)C(/C=C/C=C/C=C/C=C2\N(CCCCS(=O)(=O)O)c3ccc4ccccc4c3C2(C)C)=[N+](CCCCS(=O)(=O)[O-])c2ccc3ccccc3c21	44.7µM*	22.4µM*	-89.8*	12.6µM*	x	7.08µM*
CCOC(=O)CNC(=O)c1cc2c(=O)n3cccc(C)c3nc2n1C	x	-20.0%	x	33.5%	70.8µM*	-4.5%
O=C(NCCCN1CCCC1=O)c1ccc2c(=O)n(Cc3ccco3)c(=S)[nH]c2c1	-6.8%	1.8%	u	u	31.6µM*	-7.2%
O=C(CSc1ccccn1)Nc1ccc2ccccc2c1	x	x	x	x	-14.1%	x
Cc1cc(/C=C/c2ccc3cc(N(C)C)ccc3[n+]2C)c(C)n1-c1ccccc1	x	28.2µM*	x	x	x	x
CCCCN1C(=O)/C(=C/C=C2\Oc3ccccc3N2CC)SC1=S	50.1µM*	5.4%	1.1	u	-5.4%	u

Screens as filed in PubChem BioAssay.
